# Screening results: PubChem BioAssay, several laboratories
# Only some compounds are listed: those with a hit (about 4.2% of all), similar ones and a draw of the others.
# V-ATPase pHluor: regulators of yeast V-ATPase proton pumping, primary screen, pHLuorin cytosolic pH fluorescence. 350,000 tested, 0.37% active. response, % at 10 µM. S. cerevisiae; in the data active means response mostly above about 7.3%, no sharp cut-off; inactive means mostly below about 5.4%; further: actives read high
# NLRP3 yeast inh: NALP3 inflammasome inhibitors in reconstituted yeast, primary screen, luminescence, uHTS | Yeast reconstituted NLRP3/ASC/caspase-1, beta-gal luminescence, 24 h | inhibition, % at 10 µM | AID 2825, 2010 | 330,000 tested, 0.39% active;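 active means inhibition of 50% or more; inactive means inhibition below 50%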;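 further: plate controls were induced DMSO wells for no effect and uninduced yeast grown without galactose for full effect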
# NALP1 yeast inh: NALP1 inflammasome inhibitors in reconstituted yeast, colorimetric, S. cerevisiae, triplicate retest | S. cerevisiae NALP1/ASC/caspase-1 growth, X-gal OD620, 72 h | 280,000 tested, 0.61% active | inhibition, % at 10 µM | AID 2071, 2009; in the data active means inhibition mostly above about 24%, no sharp cut-off; inactive means mostly below about 32%
# tim10-1 inh: growth inhibitors of tim10-1 mutant yeast, primary screen, luminescence, uHTS. AID 463190, 2010. inhibition, % at 20 µM. 330,000 tested, 2.2% active. S. cerevisiae tim10-1 ts strain growth, BacTiter-Glo, 24 h;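 active means inhibition of at least 40%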;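 further: mutant grown at 25 °C; 0% = DMSO wells with yeast and 100% = wells holding no yeast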
# tim23-1 inh: growth inhibitors of tim23-1 mutant yeast, primary screen, luminescence, uHTS; S. cerevisiae tim23-1 growth, BacTiter-Glo luminescence, 24 h; inhibition, % at 20 µM; 330,000 tested, 1.3% active; AID 463212, 2010;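 active means growth inhibition of the mutant yeast at or above 50%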;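 further: temperature-sensitive mutant grown at 25 °C; plate controls were DMSO-treated mutant yeast for no effect and medium wells lacking yeast for full effect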
# TIM10 inh: growth inhibitors of isogenic TIM10 control yeast, primary screen, counter-screen for tim10-1 yeast inhibitor project, luminescence, uHTS; S. cerevisiae TIM10 strain growth, BacTiter-Glo luminescence, 24 h; inhibition, % at 10 µM; 330,000 tested, 1.4% active; AID 463195, 2010;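 active means inhibition of 40% or more at the single tested concentration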;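 further: wild-type TIM10 isogenic control strain grown at permissive 25 °C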
# tim10-1 confirm: growth inhibitors of tim10-1 mutant yeast, confirmation, single concentration, luminescence, S. cerevisiae; 7,400 tested, 56% active; shares compounds with tim10-1 inh; S. cerevisiae tim10-1 ts strain growth, BacTiter-Glo, 24 h; inhibition, % at 20 µM;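 active means inhibition of yeast growth at or above a set limit in either of two repeat tests at 20 µM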;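 further: tim10-1 mutant grown at permissive 25 °C to find synthetic lethal compounds; 0% = DMSO yeast wells and 100% = medium wells without yeast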
# TIM10 conf: growth inhibitors of wild-type TIM10 yeast, confirmation, counter-screen for tim10-1 synthetic lethality project, single concentration, luminescence, S. cerevisiae; shares compounds with TIM10 inh; S. cerevisiae tim10 strain growth, BacTiter-Glo luminescence, 24 h; inhibition, % at 10 µM; 4,600 tested, 63% active; AID 463215, 2010;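 active means inhibition of yeast growth at or above a set limit in either of two replicates at 10 µM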;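 further: this counterscreen used the strain with wild-type TIM10; 0% = yeast with DMSO and 100% = medium wells lacking yeast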
# tim23-1 conf: tim23-1 mutant yeast growth inhibitors, confirmation, luminescence, single concentration; shares compounds with tim23-1 inh; S. cerevisiae tim23-1 growth, BacTiter-Glo luminescence, 24 h; inhibition, % at 20 µM; 4,400 tested, 83% active; AID 463218, 2010;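 active means inhibition above about 39% in either of two replicate wells at 20 µM, limit read from the data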;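 further: temperature-sensitive tim23-1 mutant grown at 25 °C; 0% = DMSO wells with yeast and 100% = medium wells without yeast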
# Active calls of the source: *; · = no result given.
SMILES,V-ATPase pHluor,NLRP3 yeast inh,NALP1 yeast inh,tim10-1 inh,tim23-1 inh,TIM10 inh,tim10-1 confirm,TIM10 conf,others
CCOC(=O)c1nnsc1NC(C)=O,1,5,27,6,-7,0,·,·,
COc1cc(-c2ccc(NC(=O)NC3CC3)c(OC)c2)ccc1NC(=O)NC1CC1,·,22,18,-16,-16,-7,·,·,
Cc1cc(C)n(C(C[N+](=O)[O-])c2ccc(Cl)cc2)n1 (centres undefined),9,22,101*,42*,76*,77*,54*,68*,tim23-1 conf=30
O=S(=O)(NCCSCc1c(Cl)cccc1Cl)c1ccc2c(c1)OCCO2,7,-9,-2,53*,48,50*,45*,35*,
CN1c2ccccc2-c2nc3ccccc3n2C1c1ccncc1 (centres undefined),-4,11,10,2,9,19,·,·,
CC(=O)Nc1ccc(NC(=O)CSc2nc3[nH]ncc3c(=O)n2-c2ccccc2)cc1,4,-2,-5,-5,-4,3,·,·,
NNc1nc(-c2ccccc2)cc(-c2ccc(Br)cc2)n1,4,16,-2,55*,55*,39,50*,·,tim23-1 conf=58*
CNC(C)C#Cc1ccc2oc3cc(C)c(C)cc3c(=O)c2c1 (centres undefined),-6,3,·,11,21,8,·,·,
COc1ccc(C(=O)Oc2c(CN3CCOCC3)cc(Cl)c3cccnc23)cc1,3,26,10,41*,54*,27,33*,·,tim23-1 conf=46*
O=C1/C(=C/c2cccs2)SC(=S)N1c1ccccc1,0,9,-10,-14,-27,-31,·,·,
COC(=O)c1ccccc1NC(=S)NC(=O)COc1ccc(C)cc1,-1,12,·,-2,3,9,·,·,
COc1ccccc1-[n+]1c(C)cc(/C=C2\Sc3ccccc3N2C)cc1C,-1,37,·,57*,70*,75*,77*,60*,tim23-1 conf=72*
COc1ccc(NC(=O)CS(=O)CC(=O)Nc2cccnc2)cc1 (centres undefined),2,14,5,-4,1,-11,·,·,
c1csc(CNc2nc(-c3cccs3)nc3ccccc23)c1,-2,-4,3,51*,57*,42*,44*,10,tim23-1 conf=52*
CC1CC(C)(C)N2C(=O)C3(Nc4ccccc4S3)c3cccc1c32 (centres undefined),2,34,8,61*,58*,47*,54*,61*,tim23-1 conf=62*
O=[N+]([O-])c1cc(S(=O)(=O)C(F)(F)F)ccc1Sc1nc2ccccc2[nH]1,4,24,4,60*,68*,58*,48*,51*,tim23-1 conf=59*
CC1=NN(C(N)=S)C(=O)C1N=Nc1cccc(Cl)c1C (centres undefined),-3,44,-15,43*,57*,36,43*,·,tim23-1 conf=62*
COc1ccc2c(c1)c1ccc3c(c1n2C)C(=O)C=CC3=O,-1,23,4,47*,68*,55*,60*,93*,tim23-1 conf=-19
O=C(Nc1cccc2ccccc12)c1ccc([N+](=O)[O-])o1,0,13,10,80*,78*,68*,75*,74*,tim23-1 conf=75*
CCCCSc1ncnc2c1ncn2C1CCCCO1 (centres undefined),-2,·,·,·,·,·,·,·,
COc1ccc(OC)c(NC(=O)c2ccccc2OC(C)=O)c1,4,31,·,62*,54*,21,32*,·,tim23-1 conf=50*
S=c1[nH]nc(C2CCCCC2)n1/N=C/c1ccccc1Br,1,33,-6,42*,52*,35,26,·,tim23-1 conf=63*
O=C(Nc1ccc(CN2CCOCC2)cc1)c1ccc(Br)o1,3,6,14,-6,19,8,·,·,
Cc1ccc2cc(C=C(C#N)C#N)c(N3CCCCC3)nc2c1,0,3,-6,55*,75*,45*,45*,25,tim23-1 conf=73*
CCOc1ccc(N(CC(=O)NC(C)(C)C)C(=O)CCC(=O)Nc2nccs2)cc1,2,13,2,-10,-2,-4,·,·,
SMILES,V-ATPase pHluor,NLRP3 yeast inh,NALP1 yeast inh,tim10-1 inh,tim23-1 inh,TIM10 inh,tim10-1 confirm,TIM10 conf,others
CCCCN1C(=O)C(CC(=O)NCCCCc2ccccc2)CC(C(=O)N(C)C)=C1C (centres undefined),-1,·,·,·,·,·,·,·,
CCCCc1c(O)c2cccc3c2n(c1=O)CCC3,-2,27,·,-7,-8,-29,·,·,
Cc1[nH]c2ccccc2c1C(=O)CN1CCN(C/C=C/c2ccccc2)CC1,0,-1,-6,-6,-6,3,·,·,
CCN(CC(=O)Nc1ccc(OC)cc1)C(=O)c1ccc(OCc2c(C)noc2C)cc1,-6,·,·,·,·,·,·,·,
CCOC(=O)C(c1ccccc1)C(Nc1ccc(F)cc1)c1ccccn1 (centres undefined),0,8,-14,21,33,1,·,·,
Cc1nn(-c2ccccc2)c(C)c1/C=N/Nc1nc2ccccc2[nH]1,2,29,3,45*,52*,48*,18,19,tim23-1 conf=41*
Cc1cccc(CS(=O)(=O)c2ncc(Cl)c(C(=O)Nc3c(C)cccc3C)n2)c1,-1,7,-4,46*,56*,9,-55,·,tim23-1 conf=21
Cc1cc(N2CCCCC2)nc2ccc(NC(=O)c3ccc(Br)o3)cc12,-3,26,12,-12,15,-14,·,·,
O=C(c1cccs1)N1CCN=C1SCc1cccnc1,-4,5,7,25,13,-8,·,·,
Cc1ccc(CNC(=O)c2ccc([N+](=O)[O-])o2)cc1,-3,7,-3,62*,64*,67*,57*,40*,tim23-1 conf=54*
S=C(NCc1ccc2[nH]c3c(c2c1)CCCC3)Nc1ccccc1,4,4,-9,46*,53*,48*,43*,51*,tim23-1 conf=59*
N#C/C(=C\c1ccc([N+](=O)[O-])o1)C(=O)Nc1ccc(F)cc1,114*,-8,13,55*,-107,79*,47*,96*,
